Test results reported in the supplement of paper PMC10849652.
The full data set covers some 8,800 targets. This sample favours those with a hit. About 0.5% of all pairs of compound and target were hits.

Legend:
Assay in all cases: log2 fold change, soluble protein after heating vs DMSO (PISA); higher = thermal stabilisation; K562 lysate, 10 uM; active = over 0.2 and 3.5 SD of the protein, either way, in both replicates (recomputed)
[1] = compound: C#Cc1cccc(Nc2ncnc3cc(OCCOC)c(OCCOC)cc23)c1 [erlotinib]
How it was run: (§1)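 Log-two fold change in thermal stability relative to solvent controls is reported from duplicates. For each sample, crude K562 extract from dounce-homogenised pellets in PBS pH 7.4 with 1 mM MgCl2, at 1 mg/mL protein, was treated with 10 μM compound for 30 min. Aliquots heated for 3 min across 48°C-58°C were pooled, brought to 0.5% NP-40 at 4°C and cleared at 21,000xg for 90 min. The supernatant was quantified by TMTpro 16plex LC-MS/MS with channel sums equalised.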

[2] = compound: C/C(=N\NC(=O)C1=CC(=CC=C1)S(=O)(=O)N2CCOCC2)/C3=C(C=CC(=C3)Cl)O
How it was run: as §1

[3] = compound: C1=CC(=CC=C1C2=NC3=C(N2)C=C(C=C3)C(=O)N)OC4=CC=C(C=C4)Cl
How it was run: as §1

[4] = compound: C1=CC2=C(C=CC(=C2)/C=C\3/C(=O)NC(=NCC4=CC=CS4)S3)N=C1
How it was run: as §1

[5] = compound: C1=CC2=NC=CN=C2C=C1/C=C/3\C(=O)NC(=O)S3
How it was run: as §1

[6] = compound: C1=CC=C(C=C1)C2=NC(=C(N2)C3=CC=NC=C3)C4=CC(=C(C=C4)Cl)O
How it was run: as §1

[7] = compound: C1=CC=C2C(=C1)C3=NNC4=CC=CC(=C43)C2=O
How it was run: as §1

[8] = compound: C1CCN(C1)C(=O)NC2=CC=CC(=C2)NC3=NC=C(C(=N3)NCCC4=CN=CN4)Br
How it was run: as §1

[9] = compound: C1CN(CCC1(CC2=CC=C(C=C2)Cl)N)C3=NC=NC4=C3C=CN4
How it was run: as §1

[10] = compound: C1COCCN1CCN2C3=CC=CC=C3N=C2NC(=O)C4=CC(=CC=C4)[N+](=O)[O-] [IRAK-1-4 Inhibitor I]
How it was run: as §1

Measured: log2 fold change

NF1 (UniProt P21359)
inactive: [1] 0.072 | [2] -0.031 | [3] -0.02 | [4] -0.056 | [5] -0.008 | [6] -0.003 | [7] -0.089 | [8] 0.017 | [9] 0 | [10] 0.023

NONO (UniProt Q15233)
UniProt Q15233, sequence (Q15233 whole entry, looked up): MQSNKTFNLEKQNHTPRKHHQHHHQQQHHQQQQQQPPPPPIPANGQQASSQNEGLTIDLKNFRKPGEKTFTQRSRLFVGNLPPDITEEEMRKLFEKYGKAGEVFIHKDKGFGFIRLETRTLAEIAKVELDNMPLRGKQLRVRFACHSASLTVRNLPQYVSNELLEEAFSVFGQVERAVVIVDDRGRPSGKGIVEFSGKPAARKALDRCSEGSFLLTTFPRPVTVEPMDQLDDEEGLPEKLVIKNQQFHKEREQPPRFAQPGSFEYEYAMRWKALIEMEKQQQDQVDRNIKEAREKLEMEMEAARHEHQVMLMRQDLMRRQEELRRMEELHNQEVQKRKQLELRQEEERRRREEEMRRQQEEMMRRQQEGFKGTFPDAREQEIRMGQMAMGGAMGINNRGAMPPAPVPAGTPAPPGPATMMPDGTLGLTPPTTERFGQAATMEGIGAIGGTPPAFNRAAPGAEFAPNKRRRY
inactive: [1] 0.021 | [2] -0.048 | [3] 0 | [4] -0.006 | [5] -0.017 | [6] 0.025 | [7] -0.027 | [8] 0.014 | [9] 0.002 | [10] 0.005

NCAPH2 (UniProt Q6IBW4)
UniProt Q6IBW4, sequence (Q6IBW4 whole entry, looked up): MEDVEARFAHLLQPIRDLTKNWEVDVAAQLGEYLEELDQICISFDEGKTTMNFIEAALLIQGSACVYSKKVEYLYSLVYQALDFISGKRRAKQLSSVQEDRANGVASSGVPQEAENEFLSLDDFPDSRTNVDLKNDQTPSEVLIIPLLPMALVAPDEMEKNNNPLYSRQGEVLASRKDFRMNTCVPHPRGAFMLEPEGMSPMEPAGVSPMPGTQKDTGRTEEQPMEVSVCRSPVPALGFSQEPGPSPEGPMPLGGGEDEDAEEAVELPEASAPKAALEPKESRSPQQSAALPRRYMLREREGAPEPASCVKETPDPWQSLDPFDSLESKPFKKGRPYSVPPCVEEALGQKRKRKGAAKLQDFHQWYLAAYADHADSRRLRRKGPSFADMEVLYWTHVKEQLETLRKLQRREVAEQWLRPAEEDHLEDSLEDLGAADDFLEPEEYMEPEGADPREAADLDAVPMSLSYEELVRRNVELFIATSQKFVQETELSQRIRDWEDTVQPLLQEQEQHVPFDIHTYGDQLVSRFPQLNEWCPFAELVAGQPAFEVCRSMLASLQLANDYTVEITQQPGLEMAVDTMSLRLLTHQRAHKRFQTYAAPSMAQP
inactive: [1] -0.031 | [2] -0.085 | [3] 0.011 | [4] -0.012 | [5] 0.026 | [6] 0 | [7] -0.005 | [8] -0.038 | [9] 0.042 | [10] 0.009

NT5DC2 isoform 2 (UniProt Q9H857)
UniProt Q9H857, sequence (Q9H857 whole entry, looked up): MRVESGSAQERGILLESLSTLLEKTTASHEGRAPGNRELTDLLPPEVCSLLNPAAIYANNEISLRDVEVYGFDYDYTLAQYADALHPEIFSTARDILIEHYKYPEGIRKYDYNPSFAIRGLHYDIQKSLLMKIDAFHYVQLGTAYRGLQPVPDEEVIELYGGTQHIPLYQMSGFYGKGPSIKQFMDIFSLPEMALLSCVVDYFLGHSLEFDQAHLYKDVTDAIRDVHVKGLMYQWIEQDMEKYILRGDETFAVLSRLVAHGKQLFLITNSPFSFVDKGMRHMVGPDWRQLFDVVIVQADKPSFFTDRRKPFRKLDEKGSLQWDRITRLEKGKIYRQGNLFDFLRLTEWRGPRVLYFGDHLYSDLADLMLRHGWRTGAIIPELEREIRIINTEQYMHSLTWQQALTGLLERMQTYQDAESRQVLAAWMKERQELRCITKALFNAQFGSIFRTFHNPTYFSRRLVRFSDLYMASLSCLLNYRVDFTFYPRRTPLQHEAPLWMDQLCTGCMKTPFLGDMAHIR
inactive: [1] 0.027 | [2] 0.008 | [3] 0.068 | [4] 0.03 | [6] -0.059 | [7] 0.04 | [8] -0.015 | [9] 0.036 | [10] 0.002
active: [5] 0.505

NUP98 (UniProt P52948)
inactive: [1] -0.018 | [2] 0.017 | [3] 0.023 | [4] -0.026 | [5] 0.005 | [6] -0.079 | [7] -0.004 | [8] 0.015 | [9] 0.021 | [10] 0.002

NELFA (UniProt Q9H3P2)
UniProt Q9H3P2, sequence (Q9H3P2 whole entry, looked up): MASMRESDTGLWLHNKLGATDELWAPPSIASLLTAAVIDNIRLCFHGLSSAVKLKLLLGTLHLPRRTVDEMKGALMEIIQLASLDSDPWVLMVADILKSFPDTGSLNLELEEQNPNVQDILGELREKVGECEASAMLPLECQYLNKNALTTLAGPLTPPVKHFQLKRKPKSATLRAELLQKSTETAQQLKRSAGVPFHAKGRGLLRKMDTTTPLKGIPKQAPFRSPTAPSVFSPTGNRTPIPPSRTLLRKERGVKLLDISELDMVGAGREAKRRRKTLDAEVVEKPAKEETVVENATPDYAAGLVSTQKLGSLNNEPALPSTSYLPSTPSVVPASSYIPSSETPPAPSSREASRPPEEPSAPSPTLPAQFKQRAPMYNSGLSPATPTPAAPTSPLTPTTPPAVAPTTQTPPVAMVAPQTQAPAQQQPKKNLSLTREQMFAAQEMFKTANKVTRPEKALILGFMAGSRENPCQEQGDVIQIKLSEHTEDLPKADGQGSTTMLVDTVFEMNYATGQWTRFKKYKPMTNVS
inactive: [1] -0.04 | [2] -0.018 | [3] 0.002 | [4] 0.047 | [5] 0.007 | [6] 0.007 | [7] -0.009 | [8] 0.011 | [9] -0.001 | [10] -0.017

NACC1 (UniProt Q96RE7)
inactive: [1] -0.006 | [2] 0.038 | [3] 0.036 | [4] -0.023 | [5] -0.004 | [6] 0.01 | [7] -0.011 | [8] 0.023 | [9] -0.014 | [10] 0.009

NFAT5 isoform 5 (UniProt O94916)
UniProt O94916, sequence (O94916 whole entry, looked up): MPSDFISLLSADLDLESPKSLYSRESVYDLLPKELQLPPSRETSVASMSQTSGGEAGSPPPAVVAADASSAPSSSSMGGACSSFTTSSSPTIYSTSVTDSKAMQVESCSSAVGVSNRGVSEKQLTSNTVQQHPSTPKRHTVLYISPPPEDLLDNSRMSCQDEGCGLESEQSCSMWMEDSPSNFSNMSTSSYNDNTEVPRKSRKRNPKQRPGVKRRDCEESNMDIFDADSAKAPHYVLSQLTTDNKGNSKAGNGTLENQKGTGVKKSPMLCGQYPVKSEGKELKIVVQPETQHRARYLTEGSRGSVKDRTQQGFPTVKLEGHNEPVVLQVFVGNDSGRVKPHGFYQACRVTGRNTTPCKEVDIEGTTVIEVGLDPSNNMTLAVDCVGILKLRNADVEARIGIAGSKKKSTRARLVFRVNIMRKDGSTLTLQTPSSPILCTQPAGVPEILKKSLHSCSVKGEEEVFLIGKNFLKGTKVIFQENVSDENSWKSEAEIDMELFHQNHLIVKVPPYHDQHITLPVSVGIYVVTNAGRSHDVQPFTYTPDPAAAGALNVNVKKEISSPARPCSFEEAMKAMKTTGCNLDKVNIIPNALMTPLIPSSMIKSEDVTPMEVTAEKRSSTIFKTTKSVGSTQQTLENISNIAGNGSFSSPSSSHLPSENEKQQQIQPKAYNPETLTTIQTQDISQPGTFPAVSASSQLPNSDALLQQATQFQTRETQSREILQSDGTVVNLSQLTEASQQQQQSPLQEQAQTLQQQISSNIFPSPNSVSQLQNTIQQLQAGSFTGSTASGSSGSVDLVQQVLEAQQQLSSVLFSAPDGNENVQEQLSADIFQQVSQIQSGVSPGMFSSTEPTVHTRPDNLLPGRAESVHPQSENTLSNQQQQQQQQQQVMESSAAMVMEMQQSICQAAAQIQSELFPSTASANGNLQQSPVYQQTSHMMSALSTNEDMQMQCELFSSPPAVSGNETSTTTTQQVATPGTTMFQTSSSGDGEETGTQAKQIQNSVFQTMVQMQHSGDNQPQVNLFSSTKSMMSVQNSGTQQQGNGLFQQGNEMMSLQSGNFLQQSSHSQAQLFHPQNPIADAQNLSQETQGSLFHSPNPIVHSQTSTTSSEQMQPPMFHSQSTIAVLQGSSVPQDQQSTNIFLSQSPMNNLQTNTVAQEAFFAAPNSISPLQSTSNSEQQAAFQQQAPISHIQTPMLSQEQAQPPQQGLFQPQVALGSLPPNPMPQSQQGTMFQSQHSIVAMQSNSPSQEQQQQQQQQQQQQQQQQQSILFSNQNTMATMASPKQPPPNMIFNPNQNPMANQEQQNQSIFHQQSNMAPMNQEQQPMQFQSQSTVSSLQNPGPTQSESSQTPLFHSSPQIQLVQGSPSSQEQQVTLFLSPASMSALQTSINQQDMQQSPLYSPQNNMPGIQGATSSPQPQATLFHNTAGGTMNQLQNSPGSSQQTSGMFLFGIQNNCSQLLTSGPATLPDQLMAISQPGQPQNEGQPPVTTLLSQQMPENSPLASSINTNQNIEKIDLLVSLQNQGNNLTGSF
inactive: [1] -0.06 | [2] -0.012 | [3] 0.016 | [4] -0.036 | [5] 0.049 | [6] -0.008 | [7] -0.012 | [8] -0.006 | [9] 0.02 | [10] 0.047

MTMR6 (UniProt Q9Y217)
inactive: [1] 0.01 | [2] 0.044 | [3] 0.002 | [4] -0.008 | [5] -0.004 | [6] -0.009 | [7] -0.052 | [8] -0.013 | [9] 0.015 | [10] -0.013

NFATC2 (UniProt Q13469)
inactive: [1] 0.002 | [2] 0.067 | [3] 0.014 | [4] 0.032 | [5] -0.016 | [6] 0.002 | [7] -0.144 | [8] -0.018 | [9] -0.049 | [10] 0.033

NFIC (UniProt P08651)
UniProt P08651, sequence (P08651 whole entry, looked up): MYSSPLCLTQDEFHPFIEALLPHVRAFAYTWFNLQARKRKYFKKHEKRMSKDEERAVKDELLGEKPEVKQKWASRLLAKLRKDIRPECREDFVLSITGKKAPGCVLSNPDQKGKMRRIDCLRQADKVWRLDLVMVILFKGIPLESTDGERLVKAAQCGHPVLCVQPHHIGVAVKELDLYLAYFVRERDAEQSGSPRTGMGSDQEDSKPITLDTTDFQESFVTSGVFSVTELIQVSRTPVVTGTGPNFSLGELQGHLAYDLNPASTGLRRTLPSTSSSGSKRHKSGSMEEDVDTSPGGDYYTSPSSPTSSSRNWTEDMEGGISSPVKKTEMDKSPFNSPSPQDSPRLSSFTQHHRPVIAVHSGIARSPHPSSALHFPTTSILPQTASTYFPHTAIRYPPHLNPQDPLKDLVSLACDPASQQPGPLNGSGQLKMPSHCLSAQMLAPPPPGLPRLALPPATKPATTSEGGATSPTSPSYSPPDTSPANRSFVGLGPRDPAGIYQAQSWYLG
inactive: [1] 0.014 | [2] 0.063 | [3] -0.044 | [4] 0.025 | [5] 0.001 | [6] -0.084 | [7] -0.082 | [8] -0.016 | [9] -0.032 | [10] 0.052

NAT1 (UniProt P18440)
UniProt P18440, sequence (P18440 whole entry, looked up): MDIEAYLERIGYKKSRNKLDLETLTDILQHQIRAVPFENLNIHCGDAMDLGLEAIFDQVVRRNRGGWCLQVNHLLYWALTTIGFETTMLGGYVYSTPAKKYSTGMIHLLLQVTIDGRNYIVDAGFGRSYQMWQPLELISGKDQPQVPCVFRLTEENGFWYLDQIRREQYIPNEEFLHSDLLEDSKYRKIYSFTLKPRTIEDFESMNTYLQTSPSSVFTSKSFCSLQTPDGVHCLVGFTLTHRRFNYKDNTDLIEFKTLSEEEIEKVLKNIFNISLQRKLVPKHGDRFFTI
inactive: [1] 0.001 | [2] -0.011 | [3] -0.007 | [4] -0.136 | [5] -0.015 | [6] -0.011 | [8] -0.021 | [9] 0.035 | [10] -0.013
active: [7] 0.528

NOSIP (UniProt Q9Y314)
UniProt Q9Y314, sequence (Q9Y314 whole entry, looked up): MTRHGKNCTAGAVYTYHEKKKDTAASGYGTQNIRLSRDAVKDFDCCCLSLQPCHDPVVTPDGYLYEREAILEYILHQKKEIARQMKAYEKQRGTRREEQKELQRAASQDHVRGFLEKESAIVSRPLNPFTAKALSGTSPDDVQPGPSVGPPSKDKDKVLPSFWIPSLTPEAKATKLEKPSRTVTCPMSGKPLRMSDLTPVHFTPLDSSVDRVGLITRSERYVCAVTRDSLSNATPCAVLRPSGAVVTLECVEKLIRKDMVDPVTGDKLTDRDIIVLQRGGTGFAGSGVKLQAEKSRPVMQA
inactive: [1] 0.012 | [2] -0.001 | [3] 0.023 | [4] 0.022 | [5] 0.011 | [6] 0.025 | [7] -0.019 | [8] 0.003 | [9] 0.022 | [10] 0.01

OARD1 (UniProt Q9Y530)
UniProt Q9Y530, sequence (Q9Y530 whole entry, looked up): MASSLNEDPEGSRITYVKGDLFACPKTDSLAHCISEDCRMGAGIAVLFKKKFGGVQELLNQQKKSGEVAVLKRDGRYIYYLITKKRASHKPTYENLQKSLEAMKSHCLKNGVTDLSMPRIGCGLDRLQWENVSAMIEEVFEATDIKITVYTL
inactive: [1] 0.002 | [2] -0.1 | [3] 0.008 | [4] 0.028 | [5] -0.019 | [6] -0.015 | [7] -0.031 | [8] -0.036 | [9] 0.041 | [10] -0.01

MTHFD1L (UniProt B7ZM99)
inactive: [1] 0.026 | [2] -0.001 | [3] 0 | [4] -0.007 | [5] 0.033 | [6] -0.006 | [7] -0.057 | [8] -0.004 | [9] 0.002 | [10] -0.013
